An excerpt weighted towards active compounds, which were near 14% of everything screened.
CRE-bla Fsk = modulators of forskolin-stimulated CRE signaling in CHO cells | CHO CRE-bla reporter (cAMP response element driving beta-lactamase), forskolin EC10, beta-lactamase ratio | Potency, µM (titrated, usually from 38.2 µM), usual class: activators | actives 2.5% (n = 71,000); active means well fitted activation curve with a large enough effect in the signal ratio, with a control signal flat, not every such curve was filed as active; inconclusive means small, poorly fitted or top-dose-only effect, or effect the other way, or a change in a side signal; the % refers to the signal ratio
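Reporter-gene assay: CHO cells with beta-lactamase behind cAMP responsive elements, co-treated with compound and EC10 NKH 477 for 3 hours at 37 degrees Celsius. Activity came from the 460/530 nm CCF4 emission ratio.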
4MU fluor = 4-MU region autofluorescence; compound autofluorescence, 340/450 nm, 4-MU equivalents; stronger effect = higher value; actives 11% (n = 59,000); max dye-equivalent concentration, M; in the data active means max dye-equivalent concentration above about 10 nM; inconclusive means mostly about 1.1 nM to 9.6 nM
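Intrinsic fluorescence at 340/450 nm (ex/em) was read after 15 min at room temperature in pH 8.0, 100 mM Tris. Each compound concentration expressed as 4-MU-equivalent concentration from a six-point 4-MU standard series on each plate.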
HADH2 inh = blocks human hydroxyacyl-CoA dehydrogenase type II; Q99714; recombinant HADH2, NADH fluorescence, beta-hydroxybutyryl-CoA; Potency, µM (top dose mostly 57.1 µM), actives largely listed as inhibitors; actives 3.4% (n = 73,000); AID 886; further: nearly all actives have a fitted effect of over 60% in size
Target sequence (Q99714 whole entry, looked up, one chain of several): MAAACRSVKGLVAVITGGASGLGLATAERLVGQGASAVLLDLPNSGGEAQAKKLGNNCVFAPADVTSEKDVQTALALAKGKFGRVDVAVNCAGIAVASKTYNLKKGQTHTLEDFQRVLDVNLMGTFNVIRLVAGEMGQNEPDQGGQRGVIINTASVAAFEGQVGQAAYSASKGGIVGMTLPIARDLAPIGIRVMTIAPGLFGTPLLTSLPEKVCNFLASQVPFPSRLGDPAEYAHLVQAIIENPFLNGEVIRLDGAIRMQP
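His-tagged recombinant enzyme from E. coli, 20 nM, preincubated 15 min RT with compound; reaction started with 1 mM NAD+ and 90 uM beta-hydroxybutyryl-CoA in 100 mM Tris-HCl pH 9.0. NADH fluorescence (ex 360/em 450) read over 4 min; last-minus-first difference.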
HSD17B inhib = blocks hydroxysteroid 17-beta dehydrogenase activity | Q99714 | recombinant HSD17B10, NADH fluorescence kinetic | Potency, µM (doses to about 57.1 µM), actives largely listed as inhibitors | actives 7.6% (n = 75,000);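 further: the protocol describes HADH2 (HSD17B10) and not the HSD17B4 of the title; nearly all actives have a fitted effect of over 70% in size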
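Activity followed as NADH fluorescence increase (ex 360, em 450 nm) every 30 seconds for 4 min, using final 90 uM beta-hydroxybutyryl CoA and 1 mM NAD+. Recombinant His-tagged enzyme, 20 nM, pH 9.0 Tris buffer, 15 min compound preincubation.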
AID923 = qHTS Assay for Allosteric/Competitive Inhibitors of Caspase-1: Spectroscopic Profiling in AFC Spectral Region; compound fluorescence, AFC spectral region (405/520 nm); Potency, µM (series often up to 57.5 µM), most hits filed as activators; actives 1.1% (n = 75,000); AID 923, 2007
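Baseline compound fluorescence (AFC region, 405 nm ex/520 nm em) taken from the intercept of kinetic reads with 50 nM caspase-1 and 5 uM Ac-WEHD-AFC; normalized to an on-plate AFC standard curve; compounds titrated up to 57 uM.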
A350 autofl = compound fluoresces in the Alexa 350 spectral region; Compound autofluorescence, 340/450 nm, Alexa 350 dye-equivalents; stronger effect = higher value; max dye-equivalent concentration, M; actives 11% (n = 59,000); in the data active means max dye-equivalent concentration above about 10 nM; inconclusive means mostly about 1.1 nM to 9.6 nM
Of the large screens only hits and unclear results are named; the others gave an inactive call. Unless noted, the call rests on the fitted dose curve; in most records, active means well fitted curve in the direction sought with a large enough effect; inconclusive means small, poorly fitted or top-dose-only effect, or another doubt; inactive means no such curve, though single readings can be large; an effect the other way counts as inactive or inconclusive.

COc1ccc(CC(NC(C)=O)C(=O)NC2CCN(c3c4c(nc5ncnn35)CCC4)CC2)cc1 (stereo unspecified)	CRE-bla Fsk inconclusive
COCC(=O)N1CCC2(CCCN(c3ncccn3)C2)CC1	HSD17B inhib inconclusive
c1ccc(-c2oc3ncnc(NCCCN4CCOCC4)c3c2-c2ccccc2)cc1	CRE-bla Fsk 2.5µM, HADH2 inh 10µM, HSD17B inhib 32µM
CCCCSc1nc2c(c(=O)[nH]c(=O)n2C)n1CCc1ccccc1	CRE-bla Fsk 10µM (no result: 4MU fluor, A350 autofl)
CCc1c(C)c2c(C)nn(-c3ccccc3)c2[nH]c1=O	CRE-bla Fsk inconclusive, HSD17B inhib inconclusive (no result: 4MU fluor, A350 autofl)
COc1ccc(-c2nc(C#N)c(NC(C)c3ccccc3)o2)cc1OC (stereo unspecified)	CRE-bla Fsk inconclusive, 4MU fluor inconclusive, HADH2 inh inconclusive, HSD17B inhib 25µM, A350 autofl inconclusive
Cc1ccc(-n2ncc3c(NCCCn4ccnc4)ncnc32)c(C)c1	none (no result: 4MU fluor, A350 autofl)
Cc1ccc(-c2nn3c(C)nnc3s2)cc1NC(=O)c1ccc(-c2ccc(Cl)cc2Cl)o1	CRE-bla Fsk inconclusive, 4MU fluor 1.04e-07M, HSD17B inhib 31.6µM, A350 autofl 1.17e-07M (no result: HADH2 inh)
O=C1[C@@H]2[C@H]3[C@H](O)[C@H](O)C/C(=N/OC[C@@H](O)COCc4ccco4)[C@@H]3CC[C@H]2C(=O)N1c1ccc(F)cc1F	none (no result: CRE-bla Fsk, 4MU fluor, A350 autofl)
COc1ccc(C2=NOC(C(=O)Nc3ccc(C)cc3)C2)cc1OC (stereo unspecified)	CRE-bla Fsk inconclusive, 4MU fluor inconclusive, A350 autofl inconclusive
CC[n+]1ccc(C)c2cc(S(=O)C(F)(F)F)ccc21 (stereo unspecified)	HADH2 inh inconclusive, HSD17B inhib 25.1µM
N#Cc1nc(-c2cccs2)oc1NCc1ccccc1Cl	4MU fluor 1.64e-07M, A350 autofl 2.06e-07M (no result: CRE-bla Fsk, HADH2 inh, HSD17B inhib, AID923)
N#Cc1nc(-c2ccco2)oc1NCc1ccc(F)cc1	CRE-bla Fsk inconclusive, 4MU fluor inconclusive, HADH2 inh inconclusive, HSD17B inhib 31.6µM, A350 autofl inconclusive
CC(C)(CO)NC(=O)CCCOc1ccc(Cl)cc1Cl	none (no result: 4MU fluor, A350 autofl)
COc1ccc(-c2csc(NCc3ccco3)n2)cc1C	HADH2 inh 20µM (no result: 4MU fluor, A350 autofl)
CC1(C)O[C@H]2C[C@@H]3[C@H]4CCC5=CC(=O)CC[C@@]5(C)[C@]4(F)[C@@H](O)C[C@@]3(C)[C@@]2(C(=O)CCl)O1	CRE-bla Fsk inconclusive
COC(=O)N1CCC2(CC1)CCN(C(c1ccccc1)c1ccccc1)CC2	none
C=C(C)Cn1c(CCCNC(=O)CCC)nc2ccccc21	none
Cc1ccc(NC(=O)Nc2cccs2)cc1	HADH2 inh 16µM (no result: CRE-bla Fsk, 4MU fluor, A350 autofl)
O=C(O)C(Cc1ccccc1-c1ccccc1)C(=O)O	none
CCOC(=O)OCC	none (no result: 4MU fluor, A350 autofl)
Cc1nnc2sc(-c3ccc(NC(=O)CSc4ccc(Cl)cc4)cc3)nn12	CRE-bla Fsk inconclusive, 4MU fluor inconclusive, HADH2 inh inconclusive, HSD17B inhib inconclusive, A350 autofl inconclusive
c1ccc(-c2csc3ncn4nnnc4c23)cc1	HSD17B inhib 25.1µM
c1ccc2c(c1)nnn1c3ccccc3nc21	CRE-bla Fsk 10µM (no result: 4MU fluor, A350 autofl)
O=c1c(-c2ccc(F)c(F)c2)nc2cncnc2n1Cc1ccccc1Cl	CRE-bla Fsk inconclusive
CCn1c(=O)cc(SCC(=O)Nc2ccc3c(c2)OCCO3)c2ccccc21	CRE-bla Fsk inconclusive
COc1ccc(OC)c(-c2nnc(NC(=O)C(C)Sc3nncn3C)s2)c1 (stereo unspecified)	CRE-bla Fsk 13µM, HSD17B inhib inconclusive (no result: 4MU fluor, A350 autofl)
Cc1ccc(CN2CC34C=CC(O3)C(C(=O)NCc3ccc5c(c3)OCO5)C4C2=O)cc1 (stereo unspecified)	none
Cc1cnc(CNc2ncnc3ccc(-c4c(C)noc4C)cc23)cn1	CRE-bla Fsk inconclusive, A350 autofl inconclusive
Cc1[nH]nc2nc(SCC(=O)NCC3CCCO3)n(-c3ccc(Br)cc3)c(=N)c12 (stereo unspecified)	CRE-bla Fsk 7.94µM
CCCCC(=O)OCCNC(=O)c1cc2ccccc2oc1=O	CRE-bla Fsk inconclusive, HSD17B inhib 25.1µM (no result: 4MU fluor, A350 autofl)
COc1ccc(CNc2oc(Cc3cccc4ccccc34)nc2C#N)cc1	none
COc1cc(-c2nc3oc4ccccc4c(=O)c3c(=O)n2Cc2ccco2)cc(OC)c1OC	CRE-bla Fsk 2.5µM, A350 autofl inconclusive
CN(C)c1ccc(NC(=O)CSc2nc3ccccc3c(=O)n2C2CCCCC2)cc1	none
COc1ccc(-c2ncc3ccccn23)cc1	4MU fluor 4.6e-08M, HADH2 inh inconclusive, HSD17B inhib 32µM, A350 autofl 4.8e-08M
CCn1c(SCC(=O)Nc2ccccc2N2CCCCC2)nc2c1c(=O)n(C)c(=O)n2C	CRE-bla Fsk 10µM
FC(F)(F)c1ccccc1-c1nc(N2CCOCC2)c2ccccc2n1	CRE-bla Fsk inconclusive
COC(=O)c1ccc(CSc2nc3c(cnn3-c3ccc(Cl)cc3)c(=O)[nH]2)o1	CRE-bla Fsk inconclusive
Cn1c(=O)c2c(nc(CN3CCN(c4ccccc4)CC3)n2Cc2c(F)cccc2Cl)n(C)c1=O	CRE-bla Fsk inconclusive
Fc1cccc(CSc2ncnc3c2oc2ccccc23)c1	CRE-bla Fsk inconclusive
CN1CCN(c2nc(-c3cccc(NS(C)(=O)=O)c3)nc3ccccc23)CC1	CRE-bla Fsk inconclusive
Cn1nnnc1Sc1ncnc2scc(-c3ccccc3)c12	CRE-bla Fsk 0.501µM, HADH2 inh inconclusive, HSD17B inhib inconclusive
CCOc1ccc(-n2c(SCC(=O)Nc3cc(C)on3)nc3c([nH]c4ccccc43)c2=O)cc1	CRE-bla Fsk 1.26µM (no result: 4MU fluor, A350 autofl)
CS(=O)(=O)Nc1cccc(-c2nc(N3CCOCC3)c3ccccc3n2)c1	CRE-bla Fsk 2.51µM
C=CCSCC=C	none (no result: CRE-bla Fsk, 4MU fluor, HADH2 inh, A350 autofl)
Cn1c(=O)c2c(nc(/C=C\c3cccc(Cl)c3)n2C)n(C)c1=O	4MU fluor 2.18e-07M, HADH2 inh 3.98µM, HSD17B inhib 0.631µM, A350 autofl 1.89e-07M
O=C(OC1Cc2c(O)cc(O)cc2OC1c1cc(O)c(O)c(O)c1-c1c(C2Oc3cc(O)cc(O)c3CC2O)cc(O)c(O)c1O)c1cc(O)c(O)c(O)c1 (stereo unspecified)	HSD17B inhib 5µM (no result: CRE-bla Fsk, 4MU fluor, HADH2 inh, A350 autofl)

Bioassay records as filed in PubChem BioAssay.
